Assay outcomes deposited in PubChem by National Center for Advancing Translational Sciences (NCATS).
Compounds with a hit are over-represented: about 3.6% of the library has one in this group of screens.
PLK1 PBD inh = inhibitors of human PLK1 polo-box domain binding. AID 720504. P53350. hit rate 2.8% among 360,000. Potency, µM, inactives show max response, negative = inhibition, actives largely listed as inhibitors. Plk1 PBD binding of FITC phosphopeptide, fluorescence polarization; also: potency is read from the fitted curve at half-maximal effect; series mostly up to about 57 µM; % is scaled to controls: 0 for no effect and ±100 for the full control effect; nearly all actives have a fitted effect of over 65% in size
PI5P4K alpha inh = blocks human PI5P4K alpha kinase activity; P48426; PI5P4Kalpha enzyme, ADP-Glo luminescence, 60 min; stronger effect = lower value; max response, %; hit rate 1.2% among 330,000; AID 652105; active = max response of -50% or lower; inconclusive = between -30% and -50%; inactive = -30% or higher; also: value at the top dose of about 77 µM; % is scaled to controls: 0 for no effect and ±100 for the full control effect
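ADP-Glo luminescence end-point after a 60 min room-temperature kinase reaction. PI5P4Kalpha and substrate in HEPES pH 7.4 buffer with EGTA, 0.1% CHAPS and 5% DMSO; ATP at 5 microM final.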
GCN5L2 inh = blocks human GCN5L2 histone acetyltransferase. GCN5L2 HAT assay, ThioGlo1 CoA-SH fluorescence. Potency, µM (doses to about 58.9 µM), without a hit: at the top dose activity change, negative = inhibition, most hits filed as inhibitors. hit rate 0.21% among 390,000. AID 504327; also: potency is read from the fitted curve at half-maximal effect; % is scaled to controls: 0 for no effect and ±100 for the full control effect
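Preincubate 20nM GCN5L2 with compound 15 min, RT → add 50uM ThioGlo1 + 75uM H3(1-25) + 70uM acetyl-CoA → read fluorescence 0 and 20 min. Primary qHTS; fluorescent artifacts likely.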
Rango release inh = inhibition of RanGTP-driven Rango-importin beta dissociation; Potency, µM (titrated, usually from 46.1 µM), without a hit: at the top dose activity change, negative = inhibition; O95149+P62826; AID 540253; hit rate 0.071% among 340,000; Biochemical FRET Rango-importin beta, RanGTP-induced dissociation; calls by dose curve; also: potency is read from the fitted curve at half-maximal effect; % of control where 0% means no effect; nearly all actives have a fitted effect of over 45% in size
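Rango/importin beta premix (0.1/0.25 uM final), PBS + 1 mM DTT + 0.02% Tween-20 + 0.1% BSA; cpd 5 min RT; FRET pre-read; + RanGTP-RCC1 (0.6 uM Ran, 2 mM GTP, 0.2 uM RCC1); 45 min RT; FRET post-read, ex 430, em 486/530 nm.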
Rango complex inh = inhibitors of Rango-importin beta complex formation; Potency, µM (top dose mostly 92.2 µM), for the others: top-dose inhibition of complex formation; Q14974; Rango CFP/YFP FRET sensor + importin beta, 45 min; hit rate 0.031% among 340,000; calls by dose curve;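 also: potency is read from the fitted curve at half-maximal effect; 0% = DMSO wells and 100% = buffer wells lacking importin beta; nearly all actives have a fitted effect of over 15% in size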
Target sequence (Q14974 whole entry, looked up): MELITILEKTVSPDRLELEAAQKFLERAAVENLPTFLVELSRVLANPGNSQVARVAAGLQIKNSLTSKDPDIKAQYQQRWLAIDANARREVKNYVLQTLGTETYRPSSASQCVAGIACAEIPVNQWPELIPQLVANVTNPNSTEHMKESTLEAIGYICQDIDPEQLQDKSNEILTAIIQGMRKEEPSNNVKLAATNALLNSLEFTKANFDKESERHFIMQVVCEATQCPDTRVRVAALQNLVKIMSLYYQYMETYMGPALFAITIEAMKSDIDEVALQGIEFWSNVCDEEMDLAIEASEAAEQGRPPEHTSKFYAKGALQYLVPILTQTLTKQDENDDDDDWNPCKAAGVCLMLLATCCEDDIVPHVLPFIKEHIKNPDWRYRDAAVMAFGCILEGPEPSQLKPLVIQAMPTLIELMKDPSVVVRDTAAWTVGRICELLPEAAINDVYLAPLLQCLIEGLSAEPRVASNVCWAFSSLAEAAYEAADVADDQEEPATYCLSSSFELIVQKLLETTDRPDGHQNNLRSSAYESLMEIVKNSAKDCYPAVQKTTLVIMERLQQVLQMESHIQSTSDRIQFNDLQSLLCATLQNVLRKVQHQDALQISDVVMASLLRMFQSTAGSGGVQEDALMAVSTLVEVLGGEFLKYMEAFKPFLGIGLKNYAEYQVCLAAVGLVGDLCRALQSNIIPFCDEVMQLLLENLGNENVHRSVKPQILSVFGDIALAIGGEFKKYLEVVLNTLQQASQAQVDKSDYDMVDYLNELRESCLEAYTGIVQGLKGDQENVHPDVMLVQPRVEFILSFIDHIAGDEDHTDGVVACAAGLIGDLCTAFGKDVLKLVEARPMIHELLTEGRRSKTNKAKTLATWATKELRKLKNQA
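FRET biosensor Rango (snurportin 1 IBB between N-terminal EYFP and C-terminal Cerulean), 50 nM in PBS/1 mM DTT/0.02% Tween-20/0.1% BSA, preincubated 5 min RT with compound; 0.125 microM importin beta added, 45 min RT, CFP/YFP FRET ratio read.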
VDR inhibitor = blocks the human vitamin D receptor; P11473; VDR-SRC2-3 peptide fluorescence polarization, 2 h; Potency, µM, inactives show max response, negative = inhibition, hits mostly inhibitors; hit rate 0.93% among 400,000; AID 504847; also: potency is read from the fitted curve at half-maximal effect; % is scaled to controls: 0 for no effect and ±100 for the full control effect
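Two reagent solutions held at 4 deg C in the dark were dispensed, compounds pinned at 23 nl, and the mixture incubated 2 h at room temperature. Read-out: fluorescence polarization of VDR–SRC2-3 peptide binding.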
ADP-Glo interf = counter-screen for PI5P4K inhibitors: ADP-Glo detection interference, no enzyme; AID 743285; Potency, µM (doses to about 76.9 µM), for the others: at the top dose activity change, negative = inhibition, hits mostly inhibitors; 1,100 tested, under 10 active; shares compounds with PI5P4K alpha inh; ADP-Glo detection counter-screen, luciferase luminescence, no enzyme
The depositor's hits bear a star; ? = inconclusive; . = not tested or not shown; [ ] = another dose, or the depositor's remark. Unless noted, calls follow the shape of the dose curve; as a rule, active = well fitted curve in the direction sought with a large enough effect; inconclusive = small, poorly fitted or top-dose-only effect, or another doubt; inactive = no such curve, though single readings can be large; an effect the other way counts as inactive or inconclusive.

SMILES	PLK1 PBD inh	PI5P4K alpha inh	GCN5L2 inh	Rango release inh	Rango complex inh	VDR inhibitor	ADP-Glo interf
COc1ccc(S(=O)(=O)N2CCN(c3c(C)cccc3C)CC2)cc1OC	-9.2%	-1.6	-13.7%	3.4%	3.8%	-18.9%	.
CCCSc1nc(-c2ccccc2)[nH]c1S(=O)(=O)c1ccc(C)cc1	.	.	-25.0%	.	.	-5.0%	.
Cc1ccc(-c2csc(Nc3ccc(S(N)(=O)=O)cc3)n2)o1	?	-65.5*	-19.1%	-6.0%	-0.3%	-15.2%	0.9%
Cc1cccc(N2CCN(C(=O)c3c4c(nc5ccccc35)C(=O)N(C3CCCCC3)C4)CC2)c1C	.	.	-4.9%	.	.	11.6%	.
CCOC(=O)c1cccc(NC(=O)COc2ccc3c(C)cc(=O)oc3c2)c1	.	.	-3.7%	.	.	-12.2%	.
O=c1oc(-c2ccccc2)nc2sc3c(c12)CCC3	-13.2%	-54.4*	?	?	?	-16.0%	-1.8%
CCOC(=O)COc1ccc(C)cc1C(=O)c1ccn2nc(-c3ccc(C)cc3)cc2n1	.	.	-5.2%	.	.	-9.8%	.
O=C(N[C@@H](Cc1ccccc1)C(=O)OCc1ccccc1)c1nc[nH]c1C(=O)NC(c1ccccc1)c1ccccc1	-6.7%	7.2	-17.7%	-5.2%	1.3%	-18.0%	-1.8%
COc1ccc(N2CCN(C(=O)Cc3ccc(S(=O)(=O)N4CCOCC4)s3)CC2)cc1	?	-70.9*	-12.6%	-4.9%	-0.7%	-11.2%	2.3%
CN(CC(=O)Nc1cccc(F)c1)C(=O)c1cccc(-n2cccc2)c1	?	-81.9*	?	8.1%	-4.7%	-2.2%	3.8%
O=C(OCC(=O)N1CCCCCC1)c1ccc(Cl)c(S(=O)(=O)N2CCCC2)c1	10.6µM*	-61.3*	0.8%	-8.3%	0.1%	?	2.4%
O=C(Nc1cccc(S(=O)(=O)N2CCOCC2)c1)c1c2c(nc3ccccc13)CCC2	-3.9%	-63.7*	-21.2%	-15.0%	-0.6%	5.0%	-2.0%
Cc1cc(-c2nc3c4c5c(sc4[nH]c(=O)n3n2)CCC5)c(C)o1	?	-59.1*	?	-0.2%	0.4%	-21.9%	-5.9%
CC1=Nc2cc(C(=O)NCCc3ccc(Cl)cc3)ccc2Sc2c(C)ccc(C)c21	.	.	-5.7%	.	.	-1.7%	.
O=C(NCc1ccco1)c1c2c(nc3ccccc13)CCC2	2.99µM*	-70.6*	-9.7%	?	?	0.7%	0.5%
COC(=O)c1c(NC(C)=O)sc(C(=O)Nc2ccccc2)c1C	-5.2%	?	-0.1%	-6.2%	-6.7%	-2.1%	2.0%
O=C(CSc1nc2ccc(Cl)cc2[nH]1)N1CCN(C(=O)c2ccco2)CC1	?	-64.5*	-17.1%	5.3%	0.3%	-13.9%	-5.5%
O=C(CS(=O)(=O)c1cccc2nsnc12)NCc1ccc(Cl)cc1	.	.	-20.2%	.	.	6.8%	.
CC(=O)CCSc1ncnc2sc(-c3ccccc3)cc12	-0.8%	8.1	-1.7%	6.0%	-0.7%	5.3%	.
CC(=O)c1ccc(CCCCc2ccc(C(C)=O)cc2)cc1	3.5%	5.4	.	-2.9%	3.0%	-12.5%	.
CCOc1ccccc1NC(=O)CN1C(=O)COc2ccc(S(=O)(=O)N3CCCCCC3)cc21	.	.	-9.5%	.	.	-5.6%	.
CC(C)(C(=O)N1CCC1(C)C(=O)NS(=O)(=O)c1ccc(C#N)cc1)c1ccccc1 (stereo not drawn)	-14.2%	-24.7	.	.	.	.	-3.8%
c1ccc2c(CCNc3ncnc4nc[nH]c34)c[nH]c2c1	-1.0%	.	2.7%	0.3%	1.9%	0.8%	-1.9%
CC(C)C(C)NC(=O)CSc1ccc(S(=O)(=O)N2CCOCC2)cn1 (stereo not drawn)	-11.1%	-2.1	3.8%	-7.7%	4.2%	6.2%	.
Cc1ccc(S(=O)c2snnc2C)cc1 (stereo not drawn)	-14.5%	-0.8	-1.4%	10.5%	-1.2%	1.2%	.
SMILES	PLK1 PBD inh	PI5P4K alpha inh	GCN5L2 inh	Rango release inh	Rango complex inh	VDR inhibitor	ADP-Glo interf
CCCCN(CC)CCCNC(=O)C1CCN(c2nc3ccc(CC)cc3s2)CC1	.	.	-2.7%	.	.	-2.8%	.
CC(=O)NC(c1ccc(C)cc1)c1cc([N+](=O)[O-])c2cccnc2c1O (stereo not drawn)	-22.8%	-59.1*	-1.9%	-1.2%	-0.1%	-0.8%	3.1%
CCC(=O)Nc1ccc(Cl)c(NC(=O)c2cccc(OC)c2)c1	-10.7%	3.8	14.2%	5.9%	2.8%	-13.0%	.
COc1ccc(NC(=O)CSc2nnc(-c3ccco3)c(-c3ccco3)n2)cc1OC	?	-52.1*	-10.9%	-22.3%	0.3%	2.8%	-1.0%
C=C1c2ccccc2O[C@H](C(=O)OCC)[C@@H]1CCC(C)C (tested in a mixture with another compound)	.	.	-5.2%[88.6 µM]	.	.	?	.
COc1ccc2nc(-c3cccc(N)c3)[nH]c2c1	-4.4%	-16.6	-18.3%	-0.5%	0.6%	-3.9%	.
COc1ccc(C2Nc3ccccc3-c3nnc(SC)nc3O2)cc1C (stereo not drawn)	.	.	-4.3%	.	.	-5.8%	.
COc1ccc(CNc2oc(/C=C/c3cc(OC)c(OC)c(OC)c3)nc2C#N)cc1	.	.	-12.3%	.	.	-0.2%	.
COc1cccc(NC(=O)C(C)n2c(=O)cc(C(F)(F)F)c3c(C)nn(C)c32)c1 (stereo not drawn)	.	.	-2.4%	.	.	1.6%	.
O=C(NCC(c1ccc2c(c1)OCO2)N1CCOCC1)c1cccc(Cl)c1 (stereo not drawn)	.	.	0.2%	.	.	0.9%	.
O=C(Nc1cccc(Cl)c1)Nc1nnc(-c2ccncc2)s1	-5.8%	-59.7*	?	-3.0%	-2.5%	-13.4%	-4.8%
O=C1c2ccccc2C(=O)N1CCCc1nc(-c2ccc(Cl)cc2)no1	-4.1%	-0.1	-3.1%	11.5%	3.6%	-27.3%	.
CCn1nc(CC(=O)Nc2nnc(CC(=O)N3CCOCC3)s2)c2ccccc2c1=O	0.5%	2.0	-1.1%	?	2.2%	13.0%	-0.1%
CC(=O)c1ccc(NC(=O)CC2Nc3cccc4cccc(c34)NC2=O)cc1 (stereo not drawn)	-7.5%	-54.5*	-6.4%	-11.3%	-3.4%	-17.4%	-4.6%
O=C(O)Cc1nc(-c2cccnc2)sc1-c1ccc(Br)cc1	?	-61.3*	?	19.1%	-0.9%	-2.2%	-7.0%
Cc1cc(C)c(C)c(S(=O)(=O)N[C@@H](C)C(=O)OCc2cc(=O)n3cc(Br)ccc3n2)c1C	-16.6%	-52.3*	-4.4%	-23.9%	?	9.8%	-2.3%
O=S(=O)(O)c1cc(O)c2cc(Nc3ccccc3)ccc2c1	18.9µM*	-68.8*	.	-7.9%	-2.2%	?	-6.0%
